In ChEMBL document CHEMBL3988442, “University of Dundee, Small-Polar-MMV Screening Library” (2021):
In all, about 48,000 compounds went through this assay and about 13,000 (27%) showed an effect of 50% or more. This is one part of the list.

What follows are compounds tested on Wolbachia pipientis (assay: Anti-Wolbachia Cell-Based Screen). Details: 5 µM.
Assay type: functional
Design: scale not given: in the data most compounds retested in dose-response had high values

| Structure (SMILES) | Percent Effect |
| --- | --- |
| CN1CCCC(c2nccnc2-c2cccc(Cl)c2)C1 (stereo not drawn) | 117.7% |
| COc1ccc(CN2CCN(C(C)=O)CC2)cc1SC(F)(F)F | -8.503% |
| Cc1nccnc1N1CC[C@@H](NC(=O)c2cnccn2)[C@H](O)C1 | -17.03% |
| Cc1ccc(-c2nn(-c3cccc(F)c3)cc2CN(CCO)CCO)o1 | 2.921% |
| Cn1ccnc1CN(CCO)C(=O)C1CCN(C(=O)C2CC2)CC1 | -5.097% |
| Cc1ncc(CN2CCC3(CC2)CC(=O)N(C)C3)cn1 | -13.29% |
| CCn1ncc2c1C(COC)CN(c1ncc(F)cn1)C2.O=C(O)C(F)(F)F.O=C(O)C(F)(F)F (stereo not drawn) | 103.8% |
| CCOC(=O)[C@]12CCCN(Cc3cccs3)C[C@H]1CN(C(C)C)C2.O=C(O)C(F)(F)F.O=C(O)C(F)(F)F | 108.6% |
| CO[C@H]1CCN(Cc2cnn(C)c2)[C@@H]2CN(Cc3cccnc3)C[C@H]12.O=C(O)C(F)(F)F.O=C(O)C(F)(F)F.O=C(O)C(F)(F)F | 4.089% |
| CC(=O)N1[C@H](CN(C)C)C[C@@H]2CN(C(=O)Cc3cccs3)CC[C@@H]21.O=C(O)C(F)(F)F | 96.5% |
| O=C1CC(C(=O)O)C2(CCN(C(=O)NCc3ccc(Cl)cc3)CC2)N1 (stereo not drawn) | 6.317% |
| O=C(Nc1ccc(F)cc1-c1nc(C2CC2)no1)N1CC[C@@H](O)C1 | 96.09% |
| O=C1COc2cc(C(=O)NS(=O)(=O)c3ccccc3F)ccc2N1 | -1.273% |
| Cc1ccc(C(=O)NC2CCN(C(=O)Nc3ccncc3)CC2)o1 | 166.8% |
| CN(C)c1ccc(C(=O)N2CCCC2c2cnn(C)c2)nn1 (stereo not drawn) | 5.055% |
| NCC1Cc2cc(Cl)cc(-c3cncc(C(=O)N4CCCCC4)n3)c2O1 (stereo not drawn) | 0.4481% |
| CC(C)Nc1nc2c(c(NC3CC3)n1)CN(C(=O)Cc1ccsc1)CC2 | -13.92% |
| Cn1cc(-c2cc(C(F)(F)F)n(CCCN)n2)cn1 | 106% |
| CCC[C@H]1CN(S(=O)(=O)c2c(C)noc2C)C[C@@H]1N | -20.84% |
| Cc1nnc(NC(=O)NCc2cc(F)cc(F)c2)s1 | 4.254% |
| Cc1nn(C(C)C)c(C)c1NC(=O)c1cccnc1 | 6.145% |

| Structure (SMILES) | Percent Effect |
| --- | --- |
| Cn1cnnc1S(=O)(=O)Cc1cc(Cl)c2c(c1)OCO2 | -6.914% |
| CC(C)NC(=O)N1CCC2(CC(=O)N(c3ccsc3)C2)C1 (stereo not drawn) | 94% |
| O=C(CO)N1CCCC2(CCN(c3ccsc3)C2=O)C1 (stereo not drawn) | -8.553% |
| CC(C)CCn1cc(C(C(=O)O)N2CCC(N3CCSCC3)CC2)cn1 (stereo not drawn) | 123.7% |
| COCCN(C)C(=O)c1ccc2onc(-c3coc(C)n3)c2c1 | 3.529% |
| O=C(CCn1ccccc1=O)Nc1ccc(I)cc1 | -0.04239% |
| CNCC(=O)N[C@H]1CN(c2nc(C)c3c(n2)CCCC3)C[C@@H]1C1CC1 | -22.84% |
| Cc1ccnc(OC[C@]23COC[C@H]2CN(C(=O)C2=CCCCC2)C3)n1 | 104.7% |
| CCc1nc(CNCC2CCCN2c2cccnn2)no1 (stereo not drawn) | 94.84% |
| CC(C)c1nc(S(=O)(=O)N(C)c2ccc(F)cc2)c[nH]1 | -3.559% |
| Cn1nc(C2CCN(CC(=O)NC3CC3)CC2)n(-c2ccccc2)c1=O | 1.77% |
| Cc1cc(C(=O)NC2(C#N)CCSCC2)n(C)n1 | -9.689% |
| NC(=O)c1ccccc1-n1cc(-c2cccc(C(=O)O)c2)cn1 | 8.053% |
| Cc1ccc(Cl)c(CN2CCC3(CC2)C(C(=O)O)CC(=O)N3C)c1F (stereo not drawn) | 1.712% |
| CSCc1ccc(N(C)CC2CCCN(C(C)C)C2)nc1 (stereo not drawn) | -13.33% |
| CC(=O)N[C@@H]1Cc2ccccc2[C@H]1Nc1ccncn1 | 4.323% |
| O=c1c2ccccc2nc2n1CCN(Cc1cccs1)CC2 | -4.199% |
| Cn1ccnc1CN1CCC2(CC1)Cc1ccccc1CNC2=O.O=C(O)C(F)(F)F | 103.5% |
| CCN1CCC(c2nc3ccc(NC(C)C)cn3n2)CC1.O=C(O)C(F)(F)F | -4.484% |
| Cc1cc(NC(=O)N(C)C2CCCN(c3ccccc3)C2=O)n(C)n1 (stereo not drawn) | 12.64% |
| O=C1CCNc2ccc(F)cc2CN1Cc1ccco1 | 96.92% |

| Structure (SMILES) | Percent Effect |
| --- | --- |
| O=C(NC1CC(F)(F)C1)[C@]12COC[C@H]1CN(Cc1ccccc1)C2.O=C(O)C(F)(F)F | -29.2% |
| Cc1c(Br)cccc1NC(=O)N(C)CCO | -1.587% |
| Cc1nccn1-c1cc(CNC(=O)C2CCC(=O)NC2)ccn1 (stereo not drawn) | -12.56% |
| CS(=O)(=O)NCC(=O)NC1CCc2nccn2C1 (stereo not drawn) | 17.97% |
| COC(=O)c1ccoc1CN(C)CC(=O)NC1CCS(=O)(=O)C1 (stereo not drawn) | 105.9% |
| NC(=O)c1ccc(N2CCN(Cc3cccc4nsnc34)CC2)nc1 | -18.45% |
| Cc1cccc(CN2CCC3(CCCN(C(=O)N4CCCC4)C3)C2=O)n1.O=C(O)C(F)(F)F (stereo not drawn) | -13.65% |
| Cc1nc([C@H]2C[C@H]3CN(C(=O)c4ccoc4C)CC[C@@H]3O2)no1 | -4.157% |
| CSCCN(C)C(=O)C1(c2ccc(F)cc2F)CCOCC1 | -17.49% |
| Cc1oc(C)c(C(=O)NCc2ccccc2S(=O)(=O)N(C)C)c1C | -1.431% |
| Cc1nc(C)c(C)c(NCCSCc2[nH]cnc2C)n1 | -16.36% |
| O=C(c1ccco1)N1CC[C@H]2[C@H]1CCN2S(=O)(=O)C1CC1 | -8.248% |
| CCc1nnc(CN(CC)C(=O)C(C)n2ccnc2C(C)C)o1 (stereo not drawn) | 83.87% |
| Cc1ccccc1N1CCN(C(=O)CC(C)C)CC1 | -38.06% |
| CCN1CCCC1CNCc1cc2cc(C)c(C)cc2[nH]c1=O (stereo not drawn) | 108.5% |
| Cc1ccnc(N2C[C@@H]3CC[C@H](C2)N(CC2CCC2)C3=O)n1 | 15.62% |
| CC(NCc1nnc2n1CCCC2)c1nc(Cc2ccccc2)no1 (stereo not drawn) | 8.593% |
| CCC(CNC(=O)Nc1cnn(CC)c1)N1CCc2ccccc2C1 (stereo not drawn) | 115.3% |
| Cc1cccc(OCC(=O)N(Cc2ccncc2)C2CC2)c1 | -0.008091% |
| Cc1cc(CCC(=O)Nc2nncs2)nc(C2CCCN2)n1.Cl (stereo not drawn) | 92.36% |
| CC(C(=O)N(C)C)S(=O)(=O)c1cc2c(cc1Cl)OCCO2 (stereo not drawn) | 4.925% |
